# Compound activity deposited in PubChem BioAssay by National Center for Advancing Translational Sciences (NCATS).
# S2 tox = viability counter-screen for ATXN expression inhibitors | Potency, µM (series often up to 56.7 µM), most hits filed as cytotoxic | 400,000 compounds, 0.49% hits | S2 cells (HEK-293 line with an ATXN2-luciferase reporter) viability, CellTiter-Fluor protease fluorescence, 24 h | AID 651635; further: nearly all actives have a fitted effect of over 40% in size
# TGFb SMAD3 inh = inhibitors of TGF-b signaling; 410,000 compounds, 1.2% hits; AID 588855; Potency, µM (top dose mostly 46.1 µM), inactives show at the highest dose activity, negative = inhibition, usual class: inhibitors; HepG2 CAGA-GFP TGF-b/SMAD3 reporter, GFP fluorescence, 18 h; TGF-beta stimulated, 500 pg/mL final; further: on the % scale 0 is the no-effect control and ±100 the full control effect; nearly all actives have a fitted effect of over 65% in size
#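 HEPG2 CAGA-GFP reporter cells (1000/well, DMEM with 1% FBS) received compounds, then recombinant TGF-beta at 500 pg/mL final for 18 hours at 37 degrees C. Per-cell GFP summed per well was normalised to unstimulated and stimulated DMSO controls before curve fitting.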
# DT40 TDP1 no CPT = qHTS for Inhibitors of human tyrosyl-DNA phosphodiesterase 1 (TDP1): qHTS in cells in absence of CPT; AID 686978, 2013; 420,000 compounds, 15% hits; Potency, µM (titrated, usually from 46.2 µM), for the others: top-dose activity change, negative = growth inhibition, actives largely listed as inhibitors; DT40 Tdp1-/- hTDP1 cells, no CPT, ATP luminescence, 48 h; further: on the % scale 0 is the no-effect control and ±100 the full control effect; nearly all actives have a fitted effect of over 55% in size
#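 No-CPT arm: Tdp1-/-;hTDP1 DT40 cells (400/well) plus compounds, incubated ≥48 hr at 37 °C. Readout CellTiter-Glo luminescence.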
# HepG2 tox = counter-screen for TGF-b inhibitors: cytotoxicity in HepG2 cells | 410,000 compounds, 0.76% hits | Potency, µM (highest dose often 46.1 µM), without a hit: at the top dose activity change, negative = cytotoxicity, actives largely listed as cytotoxic | HepG2 CAGA-GFP viability, ATP luminescence, 18 h
#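 HepG2 CAGA-GFP cells (1000/well, DMEM with 1% FBS) received compound, then TGF-beta at 500 pg/mL final, and were incubated 18 hours at 37 degrees C. Viability was read by CellTiter-Glo luminescence. Media-only wells were set as complete cell-killing and DMSO as no toxicity.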
# ATXN2 expr inh = ATXN2 expression inhibition; AID 1745845; Potency, µM (top dose mostly 57 µM), without a hit: at the top dose activity change, negative = inhibition, usual class: inhibitors; 360,000 compounds, 0.72% hits; HEK-293 ATXN2-luciferase reporter, luminescence, 24 h; further: on the % scale 0 is the no-effect control and ±100 the full control effect; nearly all actives have a fitted effect of over 55% in size
#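 ATXN2-luciferase reporter cells (luciferase flanked by upstream and downstream ATXN2 gene portions) were treated 24 h at 37 °C with compounds at up to 57 uM. SteadyGlo luminescence gave expression; GF-AFC fluorescence gave viability.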
# TDP1 cell CPT = DT40-hTDP1 cell growth loss with CPT; chicken DT40 Tdp1-/-;hTDP1 cells + 20 nM CPT, ATP luminescence, 48 h; Potency, µM (top dose mostly 46.2 µM), inactives show at the top dose activity change, negative = growth inhibition, hits mostly inhibitors; 420,000 compounds, 12% hits; AID 686979; further: on the % scale 0 is the no-effect control and ±100 the full control effect; nearly all actives have a fitted effect of over 55% in size
#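 Cell growth measured by CellTiter-Glo luminescence after a minimum 48 h, 37 C compound exposure with 20 nM CPT in Tdp1-knockout DT40 cells stably expressing hTDP1, seeded 400/well; qHTS titration format.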
# Starred values were filed as active, the others as inactive; i = inactive; ? = inconclusive; nt = not tested or not shown. Shown are actives, neighbours in structure and some others; about 17% of the full set was active somewhere. The call rests on the fitted dose curve; in most records, active means well fitted curve in the direction sought with a large enough effect; inconclusive means small, poorly fitted or top-dose-only effect, or another doubt; inactive means no such curve, though single readings can be large; an effect the other way counts as inactive or inconclusive. Potency means the concentration at half of the fitted maximal effect.
SMILES,S2 tox,TGFb SMAD3 inh,DT40 TDP1 no CPT,HepG2 tox,ATXN2 expr inh,TDP1 cell CPT
CCCCCCN1CCN(C2CN(Cc3cn(Cc4ccc(Cl)cc4)nn3)S(=O)(=O)C2)CC1 (stereo not given),?,nt,16µM*,nt,-18%,23µM*
Cc1ccc(CNc2cc(C)nc3nc(-c4cccc(C)c4)nn23)cc1,?,?,nt,-18%,-13%,nt
Cc1noc(/C=C/c2cccnc2)c1[N+](=O)[O-],?,?,13µM*,-75%,?,21µM*
CCN(Cc1ccccc1)Cc1c(O)ccc2c(=O)c(-c3ccccc3)c(C(F)(F)F)oc12,nt,?,?,-22%,nt,?
CC(C)c1ccc(NC(=O)C2CCCN(S(=O)(=O)c3cccc4nsnc34)C2)cc1 (stereo not given),i,?,10µM*,-32%,-15%,4.6µM*
O=C(c1cc(C(F)(F)F)cc(C(F)(F)F)c1)N1CCC2(CC1)CCN(c1ccccn1)CC2,nt,nt,21µM*,nt,nt,21µM*
Cc1csc2c(NCCCN3CCOCC3)ncnc12,i,-10%,1%,6%,8%,6%
CCc1cccc(C)c1NC(=O)c1cnn(-c2ccc(OC)cc2)c1C1CCN(C(=O)OC(C)(C)C)CC1,nt,?,18µM*,5%,nt,18µM*
S=C(NCc1ccco1)Nc1ccccn1,i,-20%,?,0%,-1%,-12%
CCOC(=O)C1CCN(Cc2ccc3ccccc3c2)CC1,nt,4%,11%,0%,-12%,7%
CC(C)c1ccc(NC(=O)c2cccn2-c2nnc(N3CCCCC3)s2)cc1,nt,?,?,-35%,nt,18µM*
Cc1cc(=O)n2nc(N3CCC(C(=O)Nc4ccc(Br)c(C)c4)CC3)sc2n1,?,?,-29%,2%,-16%,15µM*
COc1ccc(N2CCN(C(=O)c3cccn3-c3nnc(N4CCCC4)s3)CC2)cc1,nt,-31%,?,-17%,nt,?
CCC(=O)NCc1c(C)c(C)n(Cc2ccccc2)c1-n1cccc1,i,2%,?,-19%,-2%,-21%
CC(=O)N1CCN(C(=S)c2ccc(-c3ccc(Cl)cc3)o2)CC1,i,-18%,26µM*,1%,36%,?
COc1ccc2c(CNCc3ccc(Cl)cc3)c(C(=O)O)n(Cc3ccccc3C)c2c1,nt,6%,1.2µM*,-26%,nt,2.3µM*
CC(C)(C)C1CCc2c(sc(NC(=O)c3ccco3)c2C(=O)Nc2ccccc2Cl)C1 (stereo not given),i,-9%,-8%,-23%,-4%,-14%
Cc1ccc(CN2CCOc3ccc(CN4CCN(CCO)CC4)cc3C2)s1,i,nt,-14%,nt,nt,10%
CN1C(C(=O)NCc2cccc(Br)c2)CC2Cn3c(nc4cc5ccccc5cc43)C21 (stereo not given),?,-15%,21µM*,-29%,-6%,?
CCOc1[nH]n(-c2ccccc2)c(=O)c1C=Nc1ccc(C)cc1,i,9%,-18%,-3%,3%,?
CCc1ccc(-c2cc(C)no2)cc1S(=O)(=O)N1CCN(c2ccc(C(C)=O)cc2)CC1,i,-9%,18µM*,-11%,-22%,?
CN1CCN(C(CNC(=O)c2ccc(Br)o2)c2ccc(F)cc2)CC1 (stereo not given),i,5%,-8%,6%,4%,-1%
COC(=O)c1ccc(NC(=O)c2ccccc2-c2ccccc2C(=O)O)cc1,i,11%,-3%,22%,nt,7%
COc1ccc2oc(C(=O)N3CCN(C/C=C/c4ccccc4)CC3)c(C)c2c1,i,-25%,-30%,-34%,-23%,-16%
CCCCn1c(N)c(N(CC(C)C)C(=O)CCCc2nc3ccccc3c(=O)[nH]2)c(=O)[nH]c1=O,i,-2%,-22%,-11%,-8%,2%
SMILES,S2 tox,TGFb SMAD3 inh,DT40 TDP1 no CPT,HepG2 tox,ATXN2 expr inh,TDP1 cell CPT
Fc1ccccc1/C=N/n1cc(-c2ccccc2)[nH]c1=S,i,-9%,8.2µM*,-2%,25%,15µM*
Cc1ccc(-c2nnc(-c3cccc(NC(=O)c4cccs4)c3)o2)cc1,i,-1%,23µM*,-17%,-1%,?
Clc1cccc(CNc2ccn3nc(-c4ccc(OCc5ccccc5)cc4)cc3n2)c1,i,-25%,?,-30%,2%,16µM*
Cc1ccc(C)c(CNC(=O)c2ccc3c(c2)nc2n3CCC(C)C2)c1 (stereo not given),nt,0%,21µM*,4%,nt,?
Cn1c(=O)n(C)c2cc(/C=C3/SC(=O)N(CC(=O)N4CCOCC4)C3=O)ccc21,i,11%,-13%,-4%,35%,3%
Cc1ccc(CNC(=O)c2ccc3c(c2)N(Cc2cccc(Cl)c2)C(=O)CS3)cc1,?,0%,21µM*,-7%,-7%,?
Cc1cccc(NC(=O)COC(=O)c2c(-c3ccccc3)noc2C)c1,i,-1%,?,-13%,nt,?
COc1ccc(C(=O)Nc2cccc(OC(=O)c3ccc(C)c(C)c3)c2)cc1,i,?,23µM*,-27%,3%,-75%
CC(C)(C)c1ccc(C(=O)N/N=C/c2ccccn2)cc1,?,?,5.8µM*,-14%,?,9.2µM*
COC(=O)C1=CN(c2cc(C)cc(C)c2)C=C(C(=O)OC)C1c1cccc(F)c1,i,-5%,13µM*,7%,5%,18µM*
CCCCC(=O)Nc1cnc(NC(=O)c2ccco2)cc1C,i,-5%,?,-4%,3%,?
FC(F)(F)COc1cc(-c2nnc(SCc3ccccc3)n2Cc2ccco2)cc(OCC(F)(F)F)n1,i,0%,29µM*,-28%,-17%,?
O=c1[nH]c2cc3c(cc2cc1CN(Cc1cccs1)Cc1nnnn1Cc1ccco1)OCCO3,i,-16%,16µM*,-31%,-21%,15µM*
Cc1csc2c(N3CCN(C(=O)Nc4ccc(OC(F)(F)F)cc4)CC3)ncnc12,i,?,18µM*,-11%,-28%,10µM*
CC(C)(CN1CCNCC1)NS(=O)(=O)c1ccc(Cl)cc1,i,?,?,25µM*,?,23µM*
Cc1cccc(Cn2c(C)c(C)c3cc(C(=O)NCc4ccco4)ccc32)c1,nt,?,23µM*,-16%,nt,16µM*
O=C(c1ccc2c3c(cccc13)CC2)C1CCCN(C(=O)c2cccnc2)C1 (stereo not given),i,?,21µM*,-67%,nt,12µM*
